Inconclusive results are not listed. Active and inactive are the calls of the source. Unless noted, calls follow the shape of the dose curve; as a rule, active = well fitted curve in the direction sought with a large enough effect in the repeat runs; inconclusive = weak or mixed curves; inactive = no such curve, though single readings can be large; an effect the other way counts as inactive or inconclusive.
Columns and labels:
[1] = qHTS assay to identify small molecule agonists of the peroxisome proliferator-activated receptor delta (PPARd) signaling pathway - cell viability counter screen (AID 743211); also: nearly all actives have a fitted effect of over 55% in size
Outline: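 In the same wells used for beta-lactamase reporter measurement, cytotoxicity is scored by CellTiter-Glo. HEK293H PPARd-bla cells receive compound for 17 h at 37C following a 5 h settling period.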

[2] = molecular target: Peroxisome proliferator-activated receptor delta (Homo sapiens) (UniProt Q03181); assay: qHTS assay to identify small molecule agonists of the peroxisome proliferator-activated receptor delta (PPARd) signaling pathway (AID 743212; calls by dose curve)
Outline: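 Read-out: beta-lactamase FRET fluorescence after 2 h room-temperature incubation with LiveBLAzer B/G substrate. Cells were HEK293H carrying a UAS-bla reporter for PPARd, treated at 37 C with DMSO-dissolved compounds.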

[3] = qHTS assay to identify small molecule antagonists of the peroxisome proliferator-activated receptor delta (PPARd) signaling pathway - cell viability counter screen (AID 743213); also: nearly all actives have a fitted effect of over 50% in size
Outline: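 Viability counter-screen, qHTS format: PPARd-bla HEK293H, L165041 300 nM final, 17 h compound exposure at 37 C, CellTiter-Glo luminescence after 30 min RT.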

[4] = molecular target: Peroxisome proliferator-activated receptor delta (Homo sapiens) (UniProt Q03181); assay: qHTS assay to identify small molecule antagonists of the peroxisome proliferator-activated receptor delta (PPARd) signaling pathway (AID 743215; active = well fitted inhibition curve with a large enough effect in the signal ratio in the repeat runs, not every such curve was filed as active; the % refers to the signal ratio;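 also: cells stimulated with agonist L165041 at 300 nM final during compound exposure; series mostly up to about 62 µM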)
Outline: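 Screen format: qHTS, antagonist mode. HEK293H PPARd-bla cells received compound and 300 nM L165041 (final), 17 h, 37 C. Beta-lactamase detected via FRET substrate fluorescence, 2 h, room temperature.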

[5] = qHTS assay to identify small molecule agonists of the farnesoid-X-receptor (FXR) signaling pathway - cell viability counter screen (AID 743218); also: nearly all actives have a fitted effect of over 45% in size
Outline: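 Same-well cytotoxicity check on FXR-UAS-bla HEK 293T cells: 5 h attachment, 16 h compound at 37 C, CellTiter-Glo luminescence read at room temperature after 30 min.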

[6] = molecular target: Bile acid receptor (Homo sapiens) (UniProt Q96RI1); assay: qHTS assay to identify small molecule agonists of the farnesoid-X-receptor (FXR) signaling pathway (AID 743220; active = well fitted activation curve with a large enough effect in the signal ratio in the repeat runs, not every such curve was filed as active; the % refers to the signal ratio)
Outline: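 FXR-UAS-bla HEK 293T cells carrying a UAS-driven beta-lactamase reporter were plated for 5 h at 37C/5% CO2, then exposed to DMSO-dissolved Tox21 10K compounds for 16 h at 37C. A LiveBLAzer B/G FRET substrate was loaded for 2 h at room temperature before fluorescence reading.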

[7] = qHTS assay to identify small molecule antagonists of the farnesoid-X-receptor (FXR) signaling pathway - cell viability counter screen (AID 743221; active = well fitted cell-killing curve with a large enough effect in the repeat runs, not every such curve was filed as active; also: nearly all actives have a fitted effect of over 50% in size)
Outline: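 Here viability was scored by luminescence after CellTiter-Glo addition to wells already read for beta-lactamase. Prior treatment: compound plus CDCA (50 uM final), 16 h, 37 C, HEK 293T FXR-bla cells.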

[8] = molecular target: Vitamin D3 receptor (Homo sapiens) (UniProt P11473); assay: qHTS assay to identify small molecule agonists of the vitamin D receptor (VDR) signaling pathway (AID 743222; calls by dose curve)
Outline: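 Using LiveBLAzer B/G FRET detection, agonism was scored in VDR-bla cells exposed overnight (16 h, 37C) to DMSO-dissolved compounds; substrate incubation was 2 h at room temperature.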

[9] = molecular target: Vitamin D3 receptor (Homo sapiens) (UniProt P11473); assay: qHTS assay to identify small molecule antagonists of the vitamin D receptor (VDR) signaling pathway (AID 743223; active = well fitted inhibition curve with a large enough effect in the signal ratio in the repeat runs, not every such curve was filed as active; the % refers to the signal ratio)
Outline: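 Inhibition of agonist-driven VDR signalling is scored in VDR-bla cells: 3 nM final 1alpha,25-dihydroxyvitamin D3 plus compound, 16 h at 37C, then beta-lactamase detection by FRET substrate fluorescence after 2 h.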

[10] = qHTS assay to identify small molecule agonists of the vitamin D receptor (VDR) signaling pathway - cell viability counter screen (AID 743224); also: series mostly up to about 63 µM; nearly all actives have a fitted effect of over 50% in size
Outline: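 Counter screen for cytotoxicity: VDR-bla cells at 2,000 cells/well, 16 h compound exposure, then CellTiter-Glo luminescence after the beta-lactamase measurement.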

[11] = qHTS assay to identify small molecule agonists of the NFkB signaling pathway (AID 1159509; active = well fitted curve in the direction sought with a large enough effect in the signal ratio in the repeat runs, not every such curve was filed as active; the % refers to the signal ratio; also: series mostly up to about 61 µM)
Outline: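 Readout: FRET fluorescence, 405 nm excitation, 460/530 nm emission; beta-lactamase expression disrupts FRET. Cells: ME-180 stably carrying NF-kB-driven bla reporter. Compound exposure 5 hr, 37 C, 5% CO2.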

[12] = qHTS assay to identify small molecule agonists of the NFkB signaling pathway - cell viability counter screen (AID 1159515; calls by dose curve; also: series mostly up to about 61 µM; nearly all actives have a fitted effect of over 55% in size)
Outline: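 Counter screen run alongside the NFkB-bla agonist assay: ME-180 reporter cells exposed to compounds for 5 hr, then lysed with CellTiter-Glo in the same wells. Luminescence, read after 30 min, reflects viable cells.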

[13] = qHTS assay to identify small molecule agonists of the endoplasmic reticulum stress response signaling pathway (AID 1159516; active = well fitted activation curve with a large enough effect in the signal ratio in the repeat runs, not every such curve was filed as active; the % refers to the signal ratio)
Outline: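 For this screen, HeLa cells stably carrying beta-lactamase under the ER stress response element received test compounds, positive controls or DMSO for 5 hr at 37 C; B/G FRET substrate was then added and dual-wavelength emission recorded.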

[14] = qHTS assay to identify small molecule agonists of the endoplasmic reticulum stress response signaling pathway - cell viability counter screen (AID 1159517; calls by dose curve; also: series mostly up to about 61 µM; nearly all actives have a fitted effect of over 50% in size)
Outline: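 Steps: seed 1,500 ESRE-bla HeLa cells per well; incubate overnight at 37 C, 5% CO2; add compounds in DMSO for 5 hr; run FRET substrate 2 hr RT; add CellTiter-Glo, wait 30 min, read luminescence.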

[15] = qHTS assay to identify small molecule antagonists of the retinoid-related orphan receptor gamma (ROR-gamma) signaling pathway - cell viability counter screen (AID 1159520); also: nearly all actives have a fitted effect of over 50% in size
Outline: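 Tet-on ROR gamma CHO cells were given compounds for 2 hr, then doxycycline hyclate at 1 uM final, and incubated 16 hr at 37 C. Viability was measured as ATP content by CellTiter-Glo luminescence.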

[16] = qHTS assay to identify small molecule agonists of the AP-1 signaling pathway (AID 1159526; calls by dose curve)
[17] = qHTS assay to identify small molecule antagonists of the vitamin D receptor (VDR) signaling pathway - cell viability counter screen (AID 743225); also: nearly all actives have a fitted effect of over 50% in size
Outline: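 Compounds were pinned onto VDR-bla HEK 293T cells together with 1-alpha,25-dihydroxyvitamin D3 at 3 nM final. After 16 h at 37C and 5% CO2 plus the reporter readout, cell viability was measured by CellTiter-Glo luminescence (30 min, room temperature).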

[18] = molecular target: Nuclear receptor ROR-gamma (Homo sapiens) (UniProt P51449); assay: qHTS assay to identify small molecule antagonists of the retinoid-related orphan receptor gamma (ROR-gamma) signaling pathway (AID 1159521)
Outline: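 Test compounds were applied to Tet-on RORγ CHO cells 2 h ahead of doxycycline hyclate (1 uM final). Luciferase reporter activity was quantified by luminescence after 16 h at 37 C and 5% CO2.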

[19] = molecular target: Bile acid receptor (Homo sapiens) (UniProt Q96RI1); assay: qHTS assay to identify small molecule antagonists of the farnesoid-X-receptor (FXR) signaling pathway (AID 743217; active = well fitted inhibition curve with a large enough effect in the signal ratio in the repeat runs, not every such curve was filed as active; the % refers to the signal ratio)
Outline: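 Quantitative HTS, beta-lactamase reporter format: FXR-UAS-bla HEK 293T cells co-treated 16 h at 37 °C with compounds and 50 uM final chenodeoxycholic acid, then read by B/G FRET fluorescence.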

[20] = qHTS assay to identify small molecule agonists of the AP-1 signaling pathway - cell viability counter screen (AID 1159525; calls by dose curve; also: nearly all actives have a fitted effect of over 55% in size)
Outline: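 Same-well cytotoxicity counter screen of the Tox21 10K library in ME-180 cells. The readout is ATP-dependent luminescence after 5 h compound treatment. Data are normalised to DMSO and tetra n-octyl ammonium bromide controls.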

Measured: Potency

Sequence of Vitamin D3 receptor (Homo sapiens) (P11473 whole entry, looked up): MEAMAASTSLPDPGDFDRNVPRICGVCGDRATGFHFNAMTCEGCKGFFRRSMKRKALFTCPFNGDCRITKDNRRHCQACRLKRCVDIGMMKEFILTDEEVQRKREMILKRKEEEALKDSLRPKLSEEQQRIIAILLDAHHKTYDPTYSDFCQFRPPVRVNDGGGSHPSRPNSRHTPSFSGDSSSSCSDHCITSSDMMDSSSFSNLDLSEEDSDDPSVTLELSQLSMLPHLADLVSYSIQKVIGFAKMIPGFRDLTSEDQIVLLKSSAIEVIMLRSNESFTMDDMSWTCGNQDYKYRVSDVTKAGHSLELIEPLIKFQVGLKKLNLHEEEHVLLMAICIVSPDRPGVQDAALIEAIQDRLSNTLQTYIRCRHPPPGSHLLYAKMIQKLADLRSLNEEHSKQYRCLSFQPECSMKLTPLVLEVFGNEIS
Sequence of Peroxisome proliferator-activated receptor delta (Homo sapiens) (Q03181 whole entry, looked up): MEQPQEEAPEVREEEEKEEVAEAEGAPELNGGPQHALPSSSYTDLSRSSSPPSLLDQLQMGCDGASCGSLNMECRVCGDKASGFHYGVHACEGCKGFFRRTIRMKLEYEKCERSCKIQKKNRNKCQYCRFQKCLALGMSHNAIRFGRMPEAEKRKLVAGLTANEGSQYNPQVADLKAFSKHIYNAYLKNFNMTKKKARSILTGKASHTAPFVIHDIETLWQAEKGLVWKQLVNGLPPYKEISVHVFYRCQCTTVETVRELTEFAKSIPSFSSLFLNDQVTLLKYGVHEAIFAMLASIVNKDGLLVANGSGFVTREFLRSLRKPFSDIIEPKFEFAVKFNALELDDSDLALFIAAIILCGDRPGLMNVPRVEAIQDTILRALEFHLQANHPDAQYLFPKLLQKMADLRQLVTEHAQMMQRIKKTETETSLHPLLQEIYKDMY
Sequence of Bile acid receptor (Homo sapiens) (Q96RI1 whole entry, looked up): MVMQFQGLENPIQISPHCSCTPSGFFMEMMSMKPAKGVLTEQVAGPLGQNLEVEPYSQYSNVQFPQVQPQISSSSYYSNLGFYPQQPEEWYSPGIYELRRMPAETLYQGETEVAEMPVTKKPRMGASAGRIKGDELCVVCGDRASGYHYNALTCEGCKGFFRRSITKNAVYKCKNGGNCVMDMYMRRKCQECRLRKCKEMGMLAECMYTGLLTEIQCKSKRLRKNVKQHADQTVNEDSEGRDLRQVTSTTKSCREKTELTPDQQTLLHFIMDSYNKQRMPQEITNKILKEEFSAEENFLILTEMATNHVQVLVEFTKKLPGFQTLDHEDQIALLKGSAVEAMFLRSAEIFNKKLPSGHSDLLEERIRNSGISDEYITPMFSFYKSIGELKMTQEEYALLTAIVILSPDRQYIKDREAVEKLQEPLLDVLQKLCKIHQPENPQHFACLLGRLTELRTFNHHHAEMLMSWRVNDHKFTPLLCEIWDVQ

CC(C)=C[C@@H]1[C@@H](C(=O)OCc2coc(Cc3ccccc3)c2)C1(C)C
not listed: [17] | [18] | [19] | [20]
inactive: all other assays above

CN(C)[C@@H]1C(=O)C(C(N)=O)=C(O)[C@@]2(O)C(=O)C3=C(O)c4c(O)cccc4[C@@](C)(O)[C@H]3C[C@@H]12
not listed: [8] | [9] | [10] | [17] | [18] | [19] | [20]
inactive: all other assays above

Cc1cc(-c2cc(C)c(N)c(C)c2)cc(C)c1N
not listed: [6] | [19] | [20]
inactive: all other assays above

COCCl
inactive: all assays above

Nc1c(Cl)c(Cl)nc(C(=O)O)c1Cl
not listed: [6] | [8] | [9] | [19] | [20]
inactive: all other assays above

CC(=O)C=C(C)C
not listed: [2] | [4] | [6] | [19]
inactive: all other assays above

CC(C)(C)OOC(C)(C)C
not listed: [8] | [9] | [20]
inactive: all other assays above

COP(N)(=O)SC (centres undefined)
not listed: [15]
inactive: all other assays above

Oc1ccccc1Cl
not listed: [6] | [18] | [19] | [20]
inactive: all other assays above
